# Screening results (PubChem BioAssay)
# Luc counter = Counterscreen for Luciferase (Kinase-Glo TM) Inhibition; Luciferin 4-monooxygenase (Photuris pensylvanica), Q27757; Kinase-Glo luciferase, ATP luminescence, 8 min; Potency, µM (titrated, usually from 38.3 µM), inactives show at the highest dose activity change, negative = inhibition, most hits filed as inhibitors; 200,000 tested, 0.28% active; AID 1379, 2008; note: % is set by controls: 0 for no effect and ±100 for the full control effect; nearly all actives have a fitted effect of over 60% in size
#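 Kinase-Glo luciferase light output from ATP and luciferin was measured with 10 uM ATP, within the enzyme's linear range. Buffer: 50 mM imidazole pH 7.2, 50 mM KCl, 7 mM MgCl2, 0.01% Tween 20, 0.05% BSA; luminescence read after 8 min at ambient temperature.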
# SMN2 splice enh = qHTS Assay for Enhancers of SMN2 Splice Variant Expression | HEK293 SMN2-luciferase splicing reporter, luminescence, 30-36 h | Potency, µM (series often up to 46.1 µM), for the others: at the highest dose activity change, positive = activation, hits mostly activators | 210,000 tested, 2.8% active | AID 1458, 2008; note: % of control where 0% means no effect; nearly all actives have a fitted effect of over 55% in size
#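 HEK293 cells carry an SMN2 […]–luciferase reporter in which exon 7 inclusion puts luciferase in frame. Cells were plated 10-12 h before compound addition, then incubated 30-36 h at 37C. ONE-Glo luminescence was read; sodium butyrate at 4.5 mM final served as control.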
# ELG1 genotoxic = qHTS screen for small molecules that induce genotoxicity in human embryonic kidney (HEK293T) cells expressing luciferase-tagged ELG1. HEK293T ELG1-luciferase reporter, luminescence, 16 h. Potency, µM (highest dose often 46 µM), for inactives: at the highest dose activity change, positive = activation, usual class: activators. 330,000 tested, 1.3% active. AID 504466, 2011; note: % of control where 0% means no effect; nearly all actives have a fitted effect of over 60% in size
#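 Luminescence read-out: rising ELG1-luciferase signal, reflecting elevated ELG1 protein under genetic stress, flags genotoxic compounds. Cells were treated for 16 hr at 37 °C before ONE-Glo detection.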
# Rab9 prom act = qHTS Assay for Rab9 Promoter Activators; Huh7 Rab9 promoter-luciferase reporter, luminescence, 24 h; Potency, µM (titrated, usually from 9.22 µM), without a hit: at the highest dose activation, negative = inhibition, actives largely listed as activators; 320,000 tested, 2.8% active; note: % of control where 0% means no effect; nearly all actives have a fitted effect of over 60% in size
#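 Quantitative HTS format; Huh7 Rab9-luciferase reporter cells (1500/well) receive compound 2 h post-plating, incubate 24 h at 37 °C, then get luciferase reagent for 10 min before luminescence reading.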
# NPC1 promoter act = qHTS Assay for NPC1 Promoter Activators; Huh7 NPC1 promoter luciferase reporter, 24 h; Potency, µM (series often up to 9.22 µM), for inactives: top-dose activation, usual class: activators; 320,000 tested, 2.4% active; note: % of control where 0% means no effect; nearly all actives have a fitted effect of over 60% in size
#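 Compounds in DMSO were transferred onto Huh7 NPC1-luciferase reporter cells pre-incubated 2 h; after 24 h at 37 °C, Amplite reagent was dispensed and luminescence recorded 10 min later.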
# FLuc counter = qHTS profiling assay for firefly luciferase inhibitor/activator using purifed enzyme and Km concentrations of substrates (counterscreen for miR-21 project) | purified FLuc, Km substrates, luminescence inhibition | Luciferin 4-monooxygenase (Photinus pyralis), P08659 | 360,000 tested, 6.9% active | Potency, µM (highest dose often 57.5 µM), for inactives: at the highest dose activity change, negative = inhibition, actives largely listed as inhibitors;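 note: plate controls were vehicle for no effect and reference inhibitor for full effect; nearly all actives have a fitted effect of over 55% in size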
# Target sequence (P08659 whole entry, looked up): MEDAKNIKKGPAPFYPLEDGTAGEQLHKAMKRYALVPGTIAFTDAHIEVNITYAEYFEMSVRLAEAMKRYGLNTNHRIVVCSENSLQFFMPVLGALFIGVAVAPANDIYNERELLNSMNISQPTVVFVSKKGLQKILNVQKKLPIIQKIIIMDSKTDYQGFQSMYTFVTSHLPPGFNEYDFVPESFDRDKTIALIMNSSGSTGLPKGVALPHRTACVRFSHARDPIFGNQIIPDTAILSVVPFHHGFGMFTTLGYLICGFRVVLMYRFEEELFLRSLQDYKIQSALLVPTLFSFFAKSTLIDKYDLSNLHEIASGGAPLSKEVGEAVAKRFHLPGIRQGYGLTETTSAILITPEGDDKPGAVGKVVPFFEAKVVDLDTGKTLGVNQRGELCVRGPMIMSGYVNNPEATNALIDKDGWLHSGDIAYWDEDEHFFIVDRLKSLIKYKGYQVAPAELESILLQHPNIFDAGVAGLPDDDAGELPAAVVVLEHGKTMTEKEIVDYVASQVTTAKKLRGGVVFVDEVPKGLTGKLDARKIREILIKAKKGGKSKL
#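 Purified P. pyralis luciferase (10nM final) with 10uM D-luciferin and 10uM ATP (Km levels) in 50mM Tris acetate pH 7.5, 10mM Mg acetate, 0.01% Tween-20, 0.05% BSA; qHTS 6-point titration, ~60 µM downward; luminescence read.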
# * hit, by the source's call; u = inconclusive; x = not tested or not shown; [ ] = remark or other dose. This is a sample that favours compounds with a hit; in the whole collection about 7.4% have one here. Calls come from the whole dose curve; as a rule, active = well fitted curve in the direction sought with a large enough effect; inconclusive = small, poorly fitted or top-dose-only effect, or another doubt; inactive = no such curve, though single readings can be large; an effect the other way counts as inactive or inconclusive. Potency is the fitted concentration of half-maximal effect.
SMILES,Luc counter,SMN2 splice enh,ELG1 genotoxic,Rab9 prom act,NPC1 promoter act,FLuc counter
CC(C)Oc1cccc(-c2cc(C(=O)N3CCN(c4ncccn4)CC3)c3ccccc3n2)c1,-0.6%,29.1%,-11.9%,17.5%,24.1%,1.35µM*
O=C1c2ccccc2C(=O)N1CCOc1ccccc1Br,x,x,u,u,28.0%,23.9µM*
O=C(Nc1ncccc1Cl)c1cc2ccccc2o1,x,x,7.3µM*,1.58µM*,2µM*,5.36µM*
CCOc1ccc(/C=C/c2nc(C#N)c(N3CCCCC3)o2)cc1,x,-2.3%,x,x,x,1.7%
C[C@H]1C[C@@H]2[C@@H]([C@@H](O)C[C@@]3(C)[C@H]2CC[C@]3(O)C(=O)CO)[C@@]2(C)C=CC(=O)C=C12,-3.6%[17.1 µM],8.2%[20.6 µM],x,x,x,x
Cc1ccccc1OCC(=O)OCC(=O)c1ccc(OC(=O)c2ccccc2)cc1,-4.7%,-5.7%,0.9%,-1.9%,-0.6%,-0.4%
COc1ccccc1OCCCn1c(C2CC(=O)N(c3ccccc3Cl)C2)nc2ccccc21 (stereo not given),x,17.5%,x,x,x,16.9µM*
CC(/C=C/C=C(C)/C=C/C(=O)O)=C\C=C\C=C(C)\C=C\C=C(C)\C=C\C(=O)O,x,15.9%,x,x,x,x
S=C(Nc1ccccc1)Nc1nccs1,-4.3%,u,7.9%,u,2.51µM*,15.1µM*
CCn1nc(C)cc1C(=O)Sc1ccc(C)cc1,x,x,0.0%,-4.1%,-1.3%,16.9µM*
COc1ccc(-c2cc(C(=O)NC(Cc3cc4ccccc4[nH]3)C(=O)O)c(C)o2)cc1OC (stereo not given),x,x,15.9%,u,21.5%,u
CCOC(=O)c1cc(C(=O)Nc2ccccc2F)nn1C,-10.7%,12.6µM*,4.47µM*,2µM*,2.24µM*,8.49µM*
CC(C)C(=O)Nc1nc2cc3c(cc2s1)OCO3,1.0%,-7.1%,18.4µM*,u,u,13.5µM*
Cc1ccc(C(=O)Nc2ccc(Oc3cccc(C(F)(F)F)c3)nc2)cc1,x,x,-2.2%,-31.6%,-12.8%,3.2%
COc1cc(/C=C2\C(=O)N(CCC#N)N=C2C)ccc1OCC(=O)Nc1ccccc1,-3.2%,15.5%,u,2.0%,1.8%,10.7µM*
Oc1oc(-c2ccccc2)nc1/C=N/c1nccs1,-3.5%,u,2.1%,11.7%,2.1%,12µM*
Cc1ccc(C(=O)COC(=O)c2cnccn2)cc1C,-1.9%,6.4%,0.6%,1.1%,0.6%,21.3µM*
CC(=O)Nc1ccc(-c2csc(NC(=O)C3=COCCO3)n2)cc1,x,x,1.1%,u,29.5%,-16.6%
Cc1cc(=Nc2ccc3c(c2)c(N)cc(C)[n+]3C)nc(N)n1C,-1.5%[7.66 µM],-5.6%[9.22 µM],x,x,x,x
COc1ccc(/C=N/Nc2nc(Nc3ccccc3)nc(N3CCCC3)n2)cc1[N+](=O)[O-],-1.2%,0.2%,u,-19.4%,-9.3%,-12.8%
Cc1ccc(NC(=O)NCCN2C(=O)C3C4C=CC(C4)C3C2=O)cc1 (stereo not given),1.2%,11.2µM*,7.31µM*,1.58µM*,2.51µM*,16.9µM*
Clc1ccc(-c2cn3ccccc3n2)cc1,x,x,u,0.447µM*,0.708µM*,0.675µM*
COc1ccc(N2Nc3n[nH]c(N)c3N2)cc1,1.9%,u,8.2%,u,20.5%,26.9µM*
COc1ccc(-c2nn(-c3ccccc3)cc2C(=O)Nc2ccc(C(=O)O)cc2)cc1,x,x,-1.4%,-2.0%,3.9%,10.7µM*
CC(=O)Nc1cc(NC(C)=O)cc(C(=O)OCC(=O)c2ccc3c(c2)OCO3)c1,x,x,29.4%,0.8%,-2.5%,-2.8%
CC(=O)Nc1cc2ccccc2oc1=O,8.0%,-5.5%,-6.0%,-10.8%,0.0%,3.7%
O=C(Nc1ccon1)c1cc(-c2ccccc2)nc2ccccc12,0.7%,-8.0%,-4.9%,-0.1%,-0.2%,-12.1%
